Laboratory results taken from PubChem BioAssay.
Activity calls are given as the source filed them.

Key:
[1] = system: Human papillomavirus type 1a protein E7 (residues 44-93); test: HPV1a E7 fragment binders on microarrays, primary screen, biochemical, small-molecule microarray, residues 44-93, 635 nm fluorescence (AID 1108); conditions: small-molecule microarray binding, fluorescence 635 nm; higher = more signal;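 further: E7 fragment applied at 1 µg/mL in TBST for 1 h at 4 C; score combines spot fluorescence with its signal to noise ratio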
[2] = modulators of HCV replicon luciferase signal, primary screen, HCV replication inhibitor project, Huh7 cells, luciferase reporter (AID 1109); conditions: 48 h, higher = more signal;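 further: huh7 hepatoma cells harbouring a luciferase neomycin HCV replicon reporter; luciferase luminescence as measure of HCV replicon replication; test concentration not given here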
[3] = molecular target: Left-right determination factor 2 (Homo sapiens) (UniProt O00292); test: LEFTY2 binders on small-molecule microarrays, primary screen, biochemical, small-molecule microarray, 635 nm fluorescence scan (AID 1110); conditions: LEFTY2 binding, higher = more signal
Left-right determination factor 2 (Homo sapiens), sequence (O00292 whole entry, looked up): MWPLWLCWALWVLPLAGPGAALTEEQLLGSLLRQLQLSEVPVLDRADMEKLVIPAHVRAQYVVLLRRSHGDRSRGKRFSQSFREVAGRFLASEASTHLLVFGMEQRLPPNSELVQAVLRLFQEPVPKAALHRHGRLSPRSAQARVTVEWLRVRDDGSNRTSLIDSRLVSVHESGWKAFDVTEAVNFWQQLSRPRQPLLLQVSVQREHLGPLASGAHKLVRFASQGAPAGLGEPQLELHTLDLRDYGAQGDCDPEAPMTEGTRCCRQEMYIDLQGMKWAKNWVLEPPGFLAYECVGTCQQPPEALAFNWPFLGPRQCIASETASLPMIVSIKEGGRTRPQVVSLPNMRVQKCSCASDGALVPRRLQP

[4] = molecular target: Calmodulin-1 (Homo sapiens) (UniProt P0DP23); test: CALM1 binders on microarrays, EGTA buffer, profiling panel, biochemical, small-molecule microarray, Cy5-labelled CALM1 (AID 1111); conditions: Cy5-CALM1 binding fluorescence, higher = more signal;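 further: labelled calmodulin applied in Tris saline Tween buffer holding calcium plus EGTA and DTT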
[5] = molecular target: Calmodulin-1 (Homo sapiens) (UniProt P0DP23); test: calcium-bound CALM1 binders on microarrays, profiling panel, artefact control for SMM control-protein annotation, biochemical, small-molecule microarray, Cy5-labelled CALM1, plus calcium (AID 1112); conditions: Cy5-CALM1 binding fluorescence, higher = more signal;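 further: score merges spot fluorescence with signal to noise from triplicate slides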
[6] = small-molecule microarray binders of probe aWnt5a, primary screen, biochemical, biotinylated probe, 635/667 nm fluorescence (AID 1113); conditions: higher = more signal;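 further: score merges 667 nm fluorescence intensity with signal-to-noise per printed feature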
[7] = small-molecule microarray binders of probe aShh, primary screen, biochemical, biotinylated probe, 635/667 nm fluorescence (AID 1114); conditions: higher = more signal;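 further: probe is biotin-labelled aShh protein from a stem cell growth factor screen; measures binding of labelled protein to compounds printed on the slide; score merges feature fluorescence at 667 nm with signal-to-noise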
[8] = small-molecule microarray binders of probe aNog, primary screen, biochemical, biotinylated probe, 635/667 nm fluorescence (AID 1115); conditions: higher = more signal;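 further: probe is biotinylated aNog protein used at 0.15 µg/mL for 1 h at 4 C; z-score combines 667 nm fluorescence of each spot with its signal to noise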
[9] = molecular target: Torsin-1A-interacting protein 1 (Homo sapiens) (UniProt Q5JTV8); test: LAP1 binders from COS7 cell lysate, primary screen, small-molecule microarray, 635/667 nm fluorescence (AID 1116); conditions: COS7-hLAP1 lysate binding, 635 nm fluorescence, higher = more signal
Torsin-1A-interacting protein 1 (Homo sapiens), sequence (Q5JTV8 whole entry, looked up): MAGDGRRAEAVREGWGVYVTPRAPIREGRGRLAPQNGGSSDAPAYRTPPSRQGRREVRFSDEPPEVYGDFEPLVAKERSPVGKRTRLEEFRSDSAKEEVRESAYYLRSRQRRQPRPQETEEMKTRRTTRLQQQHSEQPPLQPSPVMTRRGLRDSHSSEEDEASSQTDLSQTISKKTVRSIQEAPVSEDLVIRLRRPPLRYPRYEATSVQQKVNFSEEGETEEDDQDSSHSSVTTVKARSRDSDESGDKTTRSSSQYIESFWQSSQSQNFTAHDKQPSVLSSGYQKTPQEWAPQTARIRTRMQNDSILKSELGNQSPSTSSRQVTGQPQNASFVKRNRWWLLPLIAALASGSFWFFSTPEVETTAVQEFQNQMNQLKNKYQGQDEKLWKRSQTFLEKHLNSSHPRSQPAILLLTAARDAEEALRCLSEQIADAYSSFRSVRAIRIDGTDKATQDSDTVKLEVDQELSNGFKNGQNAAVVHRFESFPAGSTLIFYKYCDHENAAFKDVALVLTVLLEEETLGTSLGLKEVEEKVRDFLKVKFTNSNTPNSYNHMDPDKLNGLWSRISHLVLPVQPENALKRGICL

[10] = molecular target: Alpha-bungarotoxin (Bungarus multicinctus) (UniProt P60615); test: alpha-bungarotoxin binders on microarray, profiling panel, artefact control for SMM control protein annotation, biochemical, small-molecule microarray, Alexa647 label, 635/667 nm fluorescence (AID 1117); conditions: alpha-BTX-A647 binding fluorescence, higher = more signal
Alpha-bungarotoxin (Bungarus multicinctus), sequence (P60615 whole entry, looked up): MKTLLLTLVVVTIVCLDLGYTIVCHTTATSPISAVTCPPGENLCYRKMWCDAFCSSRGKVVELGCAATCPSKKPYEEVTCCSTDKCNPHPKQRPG

Albumin (Bos taurus) = Albumin (Bos taurus) (UniProt P02769); test: bovine serum albumin binders on microarray, profiling panel, artefact control for SMM control protein annotation, biochemical, small-molecule microarray, Alexa647 label, 635/667 nm fluorescence (AID 1118); conditions: BSA-A647 binding, fluorescence 635 nm, higher = more signal;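 further: score merges 667 nm emission intensity and signal-to-noise per printed compound spot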
Albumin (Bos taurus), sequence (P02769 whole entry, looked up): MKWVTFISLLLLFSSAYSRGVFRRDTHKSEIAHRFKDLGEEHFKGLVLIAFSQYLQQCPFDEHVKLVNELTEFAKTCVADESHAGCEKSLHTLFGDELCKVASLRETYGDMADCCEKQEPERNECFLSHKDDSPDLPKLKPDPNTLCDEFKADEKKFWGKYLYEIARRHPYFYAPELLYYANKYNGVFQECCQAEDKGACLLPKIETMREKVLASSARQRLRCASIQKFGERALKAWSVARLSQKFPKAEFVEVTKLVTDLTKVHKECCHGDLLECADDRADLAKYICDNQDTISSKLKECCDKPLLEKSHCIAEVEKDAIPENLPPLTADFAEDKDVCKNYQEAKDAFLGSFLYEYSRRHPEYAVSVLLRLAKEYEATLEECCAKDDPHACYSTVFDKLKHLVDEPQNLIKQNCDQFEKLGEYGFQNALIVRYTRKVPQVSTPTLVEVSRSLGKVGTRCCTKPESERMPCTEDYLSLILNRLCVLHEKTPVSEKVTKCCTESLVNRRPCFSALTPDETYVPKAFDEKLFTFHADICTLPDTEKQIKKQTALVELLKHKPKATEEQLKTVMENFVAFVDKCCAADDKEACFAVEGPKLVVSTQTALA

[11] = small-molecule microarray binders of probe aXIP, primary screen, biochemical, NeuroSMM set, 635/667 nm fluorescence (AID 1119); conditions: higher = more signal, called active from +8 up or from −8 down;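 further: probe is the protein aXip251-270 applied at 1 µg/mL to compound-printed slides; binding of probe to printed compounds measured as 667 nm fluorescence plus signal to noise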
[12] = small-molecule binders of probe aNOTCH3, primary screen, biochemical, small-molecule microarray, 635/667 nm fluorescence (AID 1120); conditions: higher = more signal;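 further: probe is a biotin-tagged antibody raised against NOTCH3 rather than NOTCH3 protein; score merges spot fluorescence near 667 nm with spot signal to noise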
[13] = small-molecule binders of probe aNOTCH2, primary screen, biochemical, small-molecule microarray, 635/667 nm fluorescence (AID 1121); conditions: higher = more signal;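 further: score merges feature fluorescence read at 667 nm with its signal to noise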
[14] = molecular target: Carbonic anhydrase 2 (Homo sapiens) (UniProt P00918); test: CAII small-molecule binders, profiling panel, biochemical, small-molecule microarray, Alexa647-labelled CAII (AID 1122); conditions: CAII-A647 binding fluorescence, higher = more signal
[15] = COS7 lysate on small-molecule microarray, probe aHis, 635 nm (AID 1123); conditions: COS7 cell lysate, fluorescence, higher = more signal;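 further: z-score combines 667nm fluorescence intensity with signal-to-noise per printed compound spot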
[16] = compound binding in COS7 lysate, probe aLAP1, primary screen, cell lysate, small-molecule microarray (AID 1124); conditions: probe aLAP1, fluorescence, higher = more signal;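 further: lysate comes from COS7 cells expressing LAP1 and is applied at 0.3 µg/mL; score merges spot fluorescence near 667 nm with signal-to-noise over triplicate slides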
Sam68 (KHDRBS1) = test: Sam68 small-molecule binders, primary screen, biochemical, small-molecule microarray, 635 nm fluorescence (AID 1125); conditions: small-molecule microarray binding, higher = more signal;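 further: score merges 667 nm channel intensity with signal to noise over triplicate slides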
[17] = system: Chordin-like protein 2 (CHRDL2); test: CHRDL2 small-molecule binders, primary screen, biochemical, small-molecule microarray, 635 nm fluorescence (AID 1126); conditions: small-molecule microarray binding, fluorescence 635 nm; higher = more signal;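 further: printed compound slides probed with Chrdl2 protein at 4 µg/mL for 1 h at 4 C; score merges 667 nm emission intensity with signal to noise over three replicate slides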
[18] = molecular target: Concanavalin-A (Canavalia ensiformis) (UniProt P02866); test: ConA small-molecule binders, primary screen, artefact control for SMM control protein annotation, biochemical, small-molecule microarray, Alexa647 label, 635 nm (AID 1127); conditions: ConA-A647 binding fluorescence, higher = more signal;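 further: z combines 667 nm emission intensity with signal-to-noise across three replicate slides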
Concanavalin-A (Canavalia ensiformis), sequence (P02866 whole entry, looked up): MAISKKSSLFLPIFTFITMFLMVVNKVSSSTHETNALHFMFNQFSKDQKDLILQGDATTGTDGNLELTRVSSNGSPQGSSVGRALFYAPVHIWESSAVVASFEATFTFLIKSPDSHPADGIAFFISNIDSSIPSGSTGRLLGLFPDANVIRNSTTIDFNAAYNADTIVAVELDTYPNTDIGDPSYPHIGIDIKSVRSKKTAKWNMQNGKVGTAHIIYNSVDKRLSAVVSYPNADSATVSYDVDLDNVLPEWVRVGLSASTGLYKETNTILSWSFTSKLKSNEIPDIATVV

Row | SMILES | composite z-score [1] | z-score [2] | composite z-score [3] | composite z-score [4] | composite z-score [5] | composite z-score [6] | composite z-score [7] | composite z-score [8] | composite z-score [9] | composite z-score [10] | composite z-score (Albumin (Bos taurus)) | composite Z-score [11] | composite z-score [12] | composite z-score [13] | composite z-score [14] | composite z-score [15] | composite z-score [16] | composite z-score (Sam68 (KHDRBS1)) | composite z-score [17] | composite z-score [18]
1 | COc1cc(C(O)C2C=CC3C(=O)N(C)C(=O)C3N2Nc2ccccc2)cc(OC)c1OC (stereo not given) | 0.1 | 0.461 | -0.129 | 1.8 | 0.661 | 0.233 | 0.0725 | 2.22 | 1.3 | 0.469 | 0.785 | -0.014 (inactive) | 0.962 | 0.106 | 0.818 | 3.2 | 0.708 | 1.11 | -0.0836 | 1.01
2 | CCCCCCc1nc(Cc2cc(OC)c(OC)c(OC)c2)cc2c1[Si](C(C)C)(C(C)C)OC2 | -0.457 | -1.96 | 0.186 | -0.112 | -0.302 | -0.0462 | -0.214 | -0.174 | -0.136 | -0.0869 | -0.526 | 0.0886 (inactive) | -0.0395 | -0.153 | -0.0134 | 0.157 | -0.0343 | 0.239 | 0.472 | 0.524
3 | C=C(COC)/C(=C/C[C@H](OC(=O)c1ccncc1)c1ccc(CO)o1)c1cnc2ccccc2c1 | 1.38 | -0.403 | 0.321 | -0.0747 | -0.91 | -0.0758 | 0.337 | -0.12 | 0.865 | 1.91 | -0.0377 | 0.99 (inactive) | 0.0282 | -0.123 | 0.915 | 1.04 | 1.12 | 1.27 | 0.766 | 1.08
4 | CC(C)=C1C(=O)C(c2ccccc2)=C2CN3C(=O)N(CCc4ccccc4)C(=O)[C@]3(Cc3ccc(C(F)(F)F)cc3)[C@H]21 | -0.396 | -0.508 | -0.906 | 1.66 | 0.953 | 0.0044 | 0.275 | -0.781 | 0.759 | 0.716 | 0.682 | -0.355 (inactive) | 0.34 | 0.134 | 0.368 | 1.95 | 0.224 | -0.439 | -2.09 | -0.47
5 | CCCCCC1=C2CNC(C)(C(=O)OC)C=C2C(C)C1=O (stereo not given) | -0.696 | -0.654 | -0.37 | 0.764 | 0.897 | -0.0519 | 0.265 | 1.17 | 0.137 | -0.0075 | 0.673 | 0.239 (inactive) | -0.0716 | 0.0414 | 0.839 | 1.18 | 0.947 | -0.868 | -0.409 | -1.51
6 | CCCC=C(CCC)[C@@H](NS(=O)(=O)c1ccc(C(F)(F)F)cc1)c1ccccc1 | 0.608 | -0.0015 | -0.318 | 0.641 | 0.951 | 0.0853 | -0.106 | 0.711 | -0.127 | 0.261 | -0.127 | 0.404 (inactive) | 0.149 | 0.115 | 0.0051 | 1.34 | -0.122 | 0.42 | -0.732 | 0.277
7 | CC1CC/C=C\[C@H]2OC34C=CCN(C(C)(C)C)C(=O)[C@H]3N(CCCCCO)C(=O)[C@@H]4C2C(=O)O1 (stereo not given in full) | -1.33 | 0.095 | -0.464 | -0.835 | -0.517 | -0.199 | -0.283 | -0.0105 | -0.348 | -1.25 | -0.0891 | -0.838 (inactive) | -0.219 | -0.153 | 0.887 | -0.658 | -0.55 | -0.883 | -1.34 | -2.1
8 | CC[C@@H]1O[Si](C(C)C)(C(C)C)c2c1cc(-c1cc(C)c(OC)c(C)c1)nc2-c1ccc(Oc2ccccc2)cc1 | -0.871 | -0.748 | -0.389 | -0.162 | 0.0543 | -0.117 | -0.299 | -0.103 | -0.386 | 0.0748 | -0.145 | -0.837 (inactive) | -0.0967 | -0.141 | -0.272 | 0.133 | -0.006 | -0.807 | -0.77 | -0.0734
9 | CC1=C2[C@@H](CCc3ccccc3)OB(O)C[C@@H]2[C@@H]2C(=O)N(C)C(=O)[C@@H]2C1 | 0.135 | -0.779 | 0.173 | 0.0309 | -0.338 | -0.0519 | 0.0469 | -0.137 | 0.284 | 0.769 | 0.541 | 0.706 (inactive) | 0.248 | -0.138 | 0.422 | 0.0513 | 0.76 | 0.453 | 0.723 | 0.245
10 | CCCC[C@@H](O)C1=C(COc2ccccc2)C[C@H]2C(=O)N(Cc3ccccc3)C(=O)[C@H]2[C@H]1CO | 0.207 | -2.3 | 0.321 | 0.422 | -0.451 | -0.161 | -0.214 | -0.213 | 0.176 | 1.29 | 0.0031 | -0.861 (inactive) | -0.287 | -0.0795 | 0.099 | 0.523 | -0.523 | 0.426 | 0.228 | 0.395
11 | CC(C)c1ccc(NN2C(C(O)c3ccc(C#N)cc3)C=CC3C(=O)N(c4ccccc4)C(=O)C32)cc1 (stereo not given) | 1.44 | -0.882 | -0.109 | 2.28 | 1.01 | -0.0405 | 0.19 | 1.97 | 1.35 | 1.85 | 1.04 | 0.238 (inactive) | 0.33 | -0.0296 | 0.358 | 2.84 | 0.982 | 1.3 | 0.0494 | 0.926
12 | CO[C@H]1O[C@H](CO)[C@@H](OC(=O)Nc2ccc3c(c2)OCO3)[C@H](OC(=O)Nc2ccc3c(c2)OCO3)[C@@H]1OC(=O)Nc1ccc2c(c1)OCO2 | 1.49 | 0.158 | 0.472 | 1.88 | -0.745 | 0.0618 | 0.313 | 0.909 | 1.25 | 1.7 | 0.792 | 0.871 (inactive) | 0.0789 | -0.0349 | 0.572 | 2.51 | 0.943 | 1.31 | 0.12 | 0.954
